# Assay outcomes: PubChem, several laboratories
# Rows were chosen to be rich in hits. Some 2.1% of all compounds tested hit in one or more screens of this group.
# IL1B NFkB inh – blocks IL-1B driven NFkB nuclear translocation in HUVEC cells | HUVEC IL-1B NFkB p65 nuclear translocation imaging | inhibition, % at 2 µM | 94,000 compounds, 0.43% hits;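 active = inhibition above about 30% together with a positive call from visual inspection of the well image, limit read from the data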;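 note: nuclear over cytoplasmic p65 intensity ratio measured by imaging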
# TNAP act DEA – activators of human TNAP at intermediate phosphate acceptor; P05186; purified TNAP, CDP-star luminescence, 100 mM DEA, 30 min; active compounds read high; scale: 0 levamisole-inhibited, 1 vehicle-only enzyme; activation factor at 20 µM; 64,000 tested, under 10 active; AID 813;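 active = activation factor of at least 2 at 20 µM, relative to controls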
# PLAP activator – human PLAP activation | 96,000 compounds, 1.2% hits | activation fold at 20 µM | P05187 | purified PLAP enzyme, luminescent substrate read-out; active compounds read high | AID 696; in the data active = activation fold above about 2
# Target sequence (P05187 whole entry, looked up): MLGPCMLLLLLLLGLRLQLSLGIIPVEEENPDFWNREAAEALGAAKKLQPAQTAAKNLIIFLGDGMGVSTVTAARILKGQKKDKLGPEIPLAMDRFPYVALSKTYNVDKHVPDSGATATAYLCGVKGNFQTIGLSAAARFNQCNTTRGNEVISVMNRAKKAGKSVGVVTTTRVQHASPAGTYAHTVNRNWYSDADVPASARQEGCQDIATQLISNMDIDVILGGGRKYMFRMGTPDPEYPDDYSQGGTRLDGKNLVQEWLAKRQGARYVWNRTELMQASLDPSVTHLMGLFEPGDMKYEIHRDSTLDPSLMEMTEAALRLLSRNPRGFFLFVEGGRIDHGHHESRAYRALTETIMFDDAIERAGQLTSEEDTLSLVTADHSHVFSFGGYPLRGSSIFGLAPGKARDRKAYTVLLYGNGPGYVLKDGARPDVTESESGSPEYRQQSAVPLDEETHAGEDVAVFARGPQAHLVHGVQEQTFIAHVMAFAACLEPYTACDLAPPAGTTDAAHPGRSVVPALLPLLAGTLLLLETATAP
# HUVEC tox IL1B – toxic to HUVEC cells under IL-1B stimulation; HUVEC cell count loss, Hoechst imaging, IL-1B stimulated; 94,000 compounds, 0.41% hits; AID 845; cell count reduction, % at 2 µM;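 active = cell count reduction more than 3 SD above the screen-wide mean, cut at about 70% in these data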
# NFkB transloc pot – enhances IL-1B driven NFkB nuclear translocation. HUVEC IL-1B NFkB p65 nuclear translocation imaging. activation, % at 2 µM. 94,000 compounds, 0.3% hits. AID 819;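 active = activation above 40%, about the mean plus 3 SD, also judged a hit on visual image review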;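 note: percent activation is computed from the nuclear over cytoplasmic p65 intensity ratio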
# Hits are given with their value; - = inactive; . = no result shown.
SMILES,IL1B NFkB inh,TNAP act DEA,PLAP activator,HUVEC tox IL1B,NFkB transloc pot
COc1ccc(Cc2nnc3n2N=C(c2cc4ccccc4o2)CS3)cc1OC,-,-,.,-,-
CCCNC(=O)CC1Sc2ccccc2NC1=O (configuration not stated),-,-,-,-,43
O=C1CC(=C2c3ccccc3-c3ccccc32)C(=O)N1CCN1CCN(c2cccc(Cl)c2)CC1,-,.,.,-,-
Cc1nn(CCC(=O)NNC(=S)Nc2ccc(Cl)cc2)c(C)c1[N+](=O)[O-],-,.,.,-,-
CCOC(=O)c1c(C)[nH]c(C)c1C(=O)CSc1nnc(-c2ccco2)n1Cc1ccccc1,-,-,-,-,-
COc1ccccc1-n1c(C)nnc1SCC(=O)Nc1cccc(C(C)=O)c1,96,-,-,80,-
COC(=O)c1ccccc1NC(=O)CSc1n[nH]c(CC(C)C)n1,-,-,2.4,-,-
CCn1c(SCC(=O)Nc2oc(-c3ccccc3)c(-c3ccccc3)c2C#N)nnc1-c1cc(OC)cc(OC)c1,-,.,2.2,-,-
COC(=O)c1cn(-c2ccccc2)nc1-c1ccncc1,.,.,-,.,.
COc1ccc(-c2cnc3nc[nH]c(=O)c3n2)cc1,-,.,.,-,-
O=C1N[C@@H](Cc2cnc[nH]2)C(=O)N2CCC[C@@H]12,.,-,.,.,.
CN(C(=S)Nc1ccc(F)cc1)C1(c2ccccc2Cl)CCCCC1=O (configuration not stated),-,.,-,-,-
CSc1ccc(CNc2ccc(C)cc2)cc1,-,.,-,-,-
O=C(O)C1C2C=CC(O2)C1C(=O)Nc1ccc(S(=O)(=O)Nc2ccccc2)cc1 (configuration not stated),-,-,-,-,-
Cc1cc2c(c(=O)n1CCCn1ccnc1)C(c1ccco1)C(C#N)=C(N)O2 (configuration not stated),-,-,-,-,-
COc1ccc(CCN2C(=O)c3[nH]nc(-c4ccccc4O)c3C2c2cccc(Cl)c2)cc1 (configuration not stated),-,.,-,-,-
NS(=O)(=O)c1ccc(CCNC(=O)c2ccc(S(=O)(=O)N3CCCCC3)cc2)cc1,-,.,2,-,-
O=c1cc(CO)oc(CN2CCN(c3cccc(C(F)(F)F)c3)CC2)c1O,-,.,2.2,-,-
CC(C)C(=O)NC(c1ccco1)c1ccc2cccnc2c1O (configuration not stated),-,-,-,-,-
Cc1ccc(NC(=S)NNC(=O)c2nn(C)c(C)c2Cl)cc1,-,.,2.3,-,-
CCc1cc(C(=O)NNC(=S)NCC2CCCO2)cs1 (configuration not stated),-,.,2.2,-,-
Cc1ccc(-n2nnnc2SCC(=O)NNC(=O)c2ccco2)c(C)c1,-,.,2,-,-
CN(C)C(=O)NC(Nc1ccc(Cl)cc1Cl)C(Cl)(Cl)Cl (configuration not stated),-,.,-,-,-
Fc1ccc(-c2nnc3ccc(N4CCc5ccccc5C4)nn23)cc1,-,-,-,-,-
O=C(Nc1nc2n(n1)C(c1ccccc1)C=C(c1ccccc1)N2)c1ccco1 (configuration not stated),-,-,2.9,-,-
SMILES,IL1B NFkB inh,TNAP act DEA,PLAP activator,HUVEC tox IL1B,NFkB transloc pot
N=C1C(c2nc3ccccc3[nH]2)=C(O)CN1c1ccccc1,-,-,-,-,-
COc1cccc(/C=N\NC(=O)C2C(=O)NCC2c2ccccc2)c1O (configuration not stated),-,.,2.5,-,-
COc1ccc(C2c3c(-c4ccccc4O)n[nH]c3C(=O)N2CCc2ccc(OC)c(OC)c2)cc1 (configuration not stated),-,-,2.8,-,-
CCOC(=O)C1C(=O)Nc2nc(C)nn2C1c1ccccc1 (configuration not stated),-,-,-,-,83.6
N=C1C(c2nc3ccccc3c(=O)[nH]2)=C(O)CN1c1ccccc1,-,.,2.2,-,-
Clc1ccccc1CSc1nnc(-c2ccccn2)n1Cc1ccco1,-,-,-,-,-
Cc1ccc(C2CC2C(=O)NNC(=S)Nc2cccc(Cl)c2)cc1 (configuration not stated),-,.,.,71,-
CCOC(=O)CSc1nc2c(c(=O)[nH]c(=O)n2C)n1CCc1ccccc1,-,-,-,-,-
C=CCNc1nc(N)c(C(=O)c2ccc3c(c2)OCO3)s1,-,-,-,-,-
CC(=O)Nc1nc2n(n1)C(c1ccccc1)C=C(c1ccccc1)N2 (configuration not stated),-,-,2.1,-,-
S=C(Nc1ccccn1)c1ccccn1,-,-,2.4,-,-
CCn1c(CCNC(=O)c2cccs2)nnc1SCC(=O)c1ccc(OC)cc1,-,-,.,-,-
COc1ccccc1N1CCN(C(=O)c2cc3n(n2)C(C(F)(F)F)CC(c2ccco2)N3)CC1 (configuration not stated),.,-,-,.,.
CC(C)(C)NC(=O)C(c1cccs1)N(CC1CCCO1)C(=O)Cn1nnc(-c2cccs2)n1 (configuration not stated),-,-,-,-,48
Cc1cc(N2CCN(C(=O)c3ccco3)CC2)n2nc(-c3cccc(F)c3)cc2n1,-,-,-,-,-
N#CC1=C(SCc2ccccc2)NC2=C(C(=O)CCC2)C1c1ccc2c(c1)OCO2 (configuration not stated),-,-,-,-,-
CCC(OC(=O)CC1Sc2ccccc2NC1=O)C(=O)NCC1CCCO1 (configuration not stated),-,-,2,-,-
Cc1nnc(SCc2ccon2)n1-c1ccccc1,-,.,.,-,-
COc1cc2c(cc1OC)C(c1cc3cc(OC)c(OC)cc3[nH]c1=O)N(C(=O)C1CC1)CC2 (configuration not stated),-,-,-,-,44.9
CC(=O)Nc1nc2n(n1)C(c1ccc(Cl)cc1)C=C(C)N2 (configuration not stated),-,-,-,-,-
Cc1cc(C)c(S(=O)(=O)N2CCC(C(=O)NCc3ccc(Cl)cc3Cl)CC2)c(C)c1,-,.,2.4,-,-
O=C(Oc1c(CN2CCOCC2)cc(Cl)c2cccnc12)c1ccc(F)cc1,-,-,2,-,-
Cc1cc(Oc2ccccc2)nc2ccc(O)cc12,.,-,-,.,.
O=C(O)C1C2C=CC(O2)C1C(=O)Nc1ccc(S(=O)(=O)N2CCc3ccccc32)cc1 (configuration not stated),49,-,-,-,-
Cc1ccc(/C=N/Nc2ncc(Cl)cc2Cl)s1,-,.,2.8,-,-
SMILES,IL1B NFkB inh,TNAP act DEA,PLAP activator,HUVEC tox IL1B,NFkB transloc pot
CCCCNC(=S)NNC(=O)c1csc(CC)c1,-,.,.,-,-
CCc1ccc(-n2c(=O)c3c(C)c(C(=O)N(C)C)sc3n(CC(=O)NCc3ccco3)c2=O)cc1,-,.,-,-,-
CCOC(=O)c1ccc(N2CC(O)=C(c3nc4ccccc4c(=O)[nH]3)C2=N)cc1,-,-,-,-,-
CCCNC(=O)Nc1cc(OCC)c(N2CCOCC2)cc1OCC,.,-,-,.,.
O=C(CC(=O)c1cc(Cl)ccc1O)c1ccccc1,-,-,-,89,-
COc1ccc(CCNC(=O)Cc2cc(OCc3ccccc3)c(OC)cc2[N+](=O)[O-])cc1OC,-,.,-,-,-
CC1(C)CC(=O)C=C(Nc2ccc(S(N)(=O)=O)cc2)C1,34,-,-,-,-
Cc1cc(N2CCC3(CC2)OCCO3)n2nc(C)c(-c3ccc(Cl)cc3)c2n1,-,-,.,-,-
COc1cc(OC)cc(-c2cc3nc(C)cc(N4CCN(C(=O)c5ccco5)CC4)n3n2)c1,-,.,-,-,42.5
